Compound activity deposited in PubChem BioAssay by National Center for Advancing Translational Sciences (NCATS).
This is one part of a sample in which hits are shown more often than they occur.
NTMT1 inh: blocks human N-terminal methyltransferase 1 activity; actives 2.5% (n = 59,000); NTMT1 MTase-Glo SAH luminescence, purified enzyme; Potency, µM (titrated, usually from 114 µM), hits mostly inhibitors; AID 1645870; further: nearly all actives have a fitted effect of over 65% in size
FH mod: Identification of activators of human fumarate hydratase by quantitative high-throughput screening. AID 1347055, 2019. Potency, µM (doses to about 79.9 µM), hits mostly inhibitors. actives 0.22% (n = 54,000). FH coupled MDH/diaphorase resazurin fluorescence, 15 min; further: the screen sought activators but most active calls are inhibition curves; nearly all actives have a fitted effect of over 45% in size
Target sequence (P07954 whole entry, looked up): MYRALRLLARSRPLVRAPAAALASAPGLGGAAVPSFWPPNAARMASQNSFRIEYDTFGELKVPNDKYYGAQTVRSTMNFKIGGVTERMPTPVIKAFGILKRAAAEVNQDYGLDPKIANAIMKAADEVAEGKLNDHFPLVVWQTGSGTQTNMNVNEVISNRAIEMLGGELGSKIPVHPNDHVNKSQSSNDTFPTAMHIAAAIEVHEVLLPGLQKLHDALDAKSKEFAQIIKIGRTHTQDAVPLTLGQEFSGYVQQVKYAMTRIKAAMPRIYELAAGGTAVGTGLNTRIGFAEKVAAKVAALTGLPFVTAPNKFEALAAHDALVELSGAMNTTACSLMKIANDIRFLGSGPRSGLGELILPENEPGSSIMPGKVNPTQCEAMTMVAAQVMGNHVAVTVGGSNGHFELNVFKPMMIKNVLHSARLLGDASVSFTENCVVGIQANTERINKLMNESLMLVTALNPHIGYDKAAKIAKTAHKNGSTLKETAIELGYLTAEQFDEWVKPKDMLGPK
GALC G270D act: enhancers of human galactocerebrosidase G270D mutant activity in cells; 145M-Twi-hGALC-G270D cells (Twitcher mouse brain line with human GALC G270D), HMU-beta-Gal fluorescence, 48 h; Potency, µM (highest dose often 57.5 µM), actives largely listed as activators; actives 0.1% (n = 45,000); AID 1159614; further: nearly all actives have a fitted effect of over 65% in size
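Mutant human GALC (G270D), stably expressed in a Twitcher mouse brain cell line lacking endogenous GALC, is measured in live-treated cells via 6-hexadecanoylamino-4-methylumbelliferyl-β-galactoside hydrolysis (0.1 mM final, pH 5.2) with fluorescent detection.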
DYRK1A inh-1: human DYRK1A kinase inhibition by ATP depletion readout. recombinant DYRK1A, Kinase-Glo ATP depletion luminescence. shares compounds with NTMT1 inh. actives 80% (n = 100). Potency, µM (titrated, usually from 76.9 µM), most hits filed as inhibitors
CLK4 inh-1: CLK4 kinase inhibition, SAR round 2. shares compounds with NTMT1 inh. recombinant Clk4, Kinase-Glo ATP luminescence, 4.5 h. Potency, µM (series often up to 76.9 µM), usual class: inhibitors. actives 90% (n = 90). AID 493204
CLK4 inh-2: blocks human CLK4 kinase in radiometric assay; Potency, µM, most hits filed as inhibitors; Reaction Biology kinase assay, 10 uM ATP; AID 504421; shares compounds with NTMT1 inh; actives 100% (n = 65); calls by dose curve
DYRK1A inh-2: inhibitors of human DYRK1A kinase; Potency, µM, actives largely listed as inhibitors; actives 90% (n = 65); Reaction Biology kinase assay, 10 uM ATP; AID 504424; shares compounds with NTMT1 inh;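 active means compounds that showed inhibition of Dyrk1a and received a fitted potency; inactive means compounds that showed no inhibition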
CLK2 inh: inhibitors of human CLK2 kinase; shares compounds with NTMT1 inh; Reaction Biology kinase assay, 10 uM ATP; Potency, µM, usual class: inhibitors; actives 90% (n = 65);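 active means compound that inhibits Clk2 kinase in the dose series, with an IC50 potency reported; inactive means no inhibition seen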
CLK3 RBC: CLK3 kinase inhibition. shares compounds with NTMT1 inh. AID 504428. actives 40% (n = 65). recombinant CLK3 kinase assay, 10 uM ATP. Potency, µM, actives largely listed as inhibitors;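 active means compounds that inhibited Clk3 enough in the ten-dose series to give a half-maximal potency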
DYRK1B inh: DYRK1B kinase inhibition; shares compounds with NTMT1 inh; actives 80% (n = 65); AID 504429; Recombinant Dyrk1b kinase assay, 10 uM ATP; Potency, µM, usual class: inhibitors;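 active means compounds whose dose response shows an inhibitor phenotype against the kinase Dyrk1b; inactive means compounds showing no inhibitor phenotype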
CLK1 RBC: CLK1 kinase inhibition. shares compounds with NTMT1 inh. recombinant Clk1 kinase assay, 10 uM ATP. Potency, µM, hits mostly inhibitors. actives 90% (n = 65);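 active means compounds that block the splicing kinase Clk1 enough to give a fitted half-inhibition concentration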
NNMT inh: blocks human NNMT methyltransferase | shares compounds with NTMT1 inh | Potency, µM (series often up to 57.1 µM), most hits filed as inhibitors | NNMT MTase-Glo luminescence, SAH detection | AID 1645878 | actives 10% (n = 120)
Hits are given with their value; n = inactive; u = inconclusive; x = not tested or not shown; ! = a repeat was not active; [ ] = another dose, or the depositor's remark. Unless noted, the call rests on the fitted dose curve; in most records, active means well fitted curve in the direction sought with a large enough effect; inconclusive means small, poorly fitted or top-dose-only effect, or another doubt; inactive means no such curve, though single readings can be large; an effect the other way counts as inactive or inconclusive.

SMILES | NTMT1 inh | FH mod | GALC G270D act | others
CC[C@]1(O)C[C@H]2CN(CCC3C(=Nc4ccccc43)[C@@](C(=O)OC)(c3cc4c(cc3OC)N(C)[C@H]3[C@@](O)(C(N)=O)[C@H](O)[C@]5(CC)C=CCN6CC[C@]43[C@@H]65)C2)C1 (stereo partly specified) | u | n | x
COc1ccc(C(=O)N2CCN(C(=O)/C=C/c3ccc(Br)cc3)CC2)cc1 | n | x | x
c1nc(N2CCNCC2)c2cc(-c3ccc4c(c3)OCO4)ccc2n1 | u | x | x | CLK4 inh-1=0.58µM
Cc1cc2c(c(=O)[nH]1)OC(C(O)CC(C)C)O2 (stereo unspecified) | n | n | x | NNMT inh=n
CCN(CCCNC(=O)c1cc2c(=O)[nH]c3ccccc3c2s1)c1ccccc1 | n | n | n
c1csc(CCNc2ncnc3ccc(-c4ccc5c(c4)OCO5)cc23)c1 | u | x | x | DYRK1A inh-1=0.065µM
Cc1occc1-c1ccc2ncnc(NCCc3cnc[nH]3)c2c1 | u | x | x | DYRK1A inh-1=9.2µM
COc1cc(Nc2c(C#N)cnc3cc(OCCCN4CCN(C)CC4)c(OC)cc23)c(Cl)cc1Cl | 7.9µM | n | n | NNMT inh=20µM
Nc1ncnc2c1ncn2[C@@H]1O[C@H](CO)C(O)[C@H]1O (stereo partly specified) | x | n | x
NCCNc1ncnc2ccc(-c3ccc4c(c3)OCO4)cc12 | x | x | x | DYRK1A inh-1=0.18µM;CLK4 inh-2=8.4;DYRK1A inh-2=5.5µM;CLK2 inh=6.4µM;CLK3 RBC=15µM;DYRK1B inh=n;CLK1 RBC=5.6µM
COc1cc2c(cc1OC)[C@@H]1Cc3ccc(OC)c(OC)c3CN1CC2 | n | n | x
Cc1ccc(Nc2c(-c3ccsc3)nc3cccc(C)n23)cc1 | n | n | n
COc1cc2c3cc1Oc1cc(ccc1O)C[C@@H]1c4c(cc(OC)c(O)c4Oc4ccc(cc4)C[C@@H]3N(C)CC2)CC[N+]1(C)C | u | n | n
COCCOC(=O)N1CCN(S(=O)(=O)c2cc(F)c(Oc3ccc(Cl)cc3)c(F)c2)C(C(=O)NO)C1 (stereo unspecified) | n | x | x
CC(C)c1cc2c(c(O)c1O)[C@@]13CCCC(C)(C)C1[C@@H](O)[C@@H]2OC3=O (stereo partly specified) | u | n | x | NNMT inh=n
CCOC(=O)c1cnc2ccc(Br)cc2c1NCCN1CCOCC1 | n | n | n
O=C(O)c1cc(Br)c(O)c2ncccc12 | n | x | x
O=c1c(-c2ccc(O)cc2)coc2cc(O[C@@H]3O[C@H](CO)[C@H](O)[C@H](O)[C@H]3O)ccc12 | n | n | x
Nc1ccc(C(=O)Nc2cccc(-c3nc(N4CCOCC4)c4oc5ncccc5c4n3)c2)cn1 | n | n | x | NNMT inh=n
COc1cccc(/C=C/c2nc(C#N)c(N3CCCCCC3)o2)c1 | n | n | u
Nc1ncc(C(=O)NC2CN(C(=O)C3CC3)C2)c2ccc(-c3cccc(F)c3)nc12 | n | x | x
Cn1ccc2cc(-c3ccc4ncnc(NCc5cccs5)c4c3)ccc21 | n | x | x | DYRK1A inh-1=u
C[C@@H]1O[C@@H](O[C@H]2[C@H](OC(=O)C34CCC5(C)C(=CCC6C7(C)CC(O)C(O[C@@H]8O[C@H](C(=O)O)[C@@H](O)[C@H](O)[C@H]8O)C(C)(C(=O)O)C7CCC65C)C3CC(C)(C)CC4O)O[C@H](C)[C@@H](O)[C@@H]2O)[C@H](O)[C@@H](O[C@@H]2OC[C@](O)(CO)[C@H]2O[C@@H]2O[C@H](CO)[C@@H](O)[C@H](O)[C@H]2O)[C@H]1O (stereo partly specified) | n[6.45 µM] | n[13.5 µM] | x
